Experimental findings from PubChem BioAssay (NCATS) are described below.

SMILES strings stand for the structures. Inconclusive results are not listed. A number with no mark means an inactive call. Active and inactive are the calls of the source. Calls come from the whole dose curve; as a rule, active = well fitted curve in the direction sought with a large enough effect; inconclusive = small, poorly fitted or top-dose-only effect, or another doubt; inactive = no such curve, though single readings can be large; an effect the other way counts as inactive or inconclusive. Positions of bridges follow the written chain, without caps; N, C: chain ends. Non-standard residues stand in square brackets, D forms with d. Residues, ends and D or L forms follow the SMILES beside them. ξ: configuration not given here. *: point of attachment. Octanoyl(6-Me) = CCC(C)CCCCC(=O)*; ξThr(3R) = C[C@@H](O)C(N)C(=O)O; dDab = NCC[C@@H](N)C(=O)O; Dab = NCC[C@H](N)C(=O)O

The test system of assay [1] is HEK293T. Nature of the assay: qHTS assay to identify novel small-molecules to repurpose for Merkel cell carcinoma treatment (AID 1296009). Note: nearly all actives have a fitted effect of over 60% in size. Note: potency is the fitted concentration of half-maximal effect. To be noted: MCC and control cell lines, CellTiter-Glo viability, 72 h; series mostly up to 44.8 µM. Summed up: (§1)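 Luminescence from CellTiter-Glo, read 10 min after addition at room temperature, reported viability following a 72 hr, 37 degree celsius treatment with NPC or MIPE compounds in titration; values normalized to plate controls.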
Background: Quantitative high-throughput screening tests each substance at several concentrations.

Assay [2] relates to MCC-13. The assay is described as above. The note with it: MCC and control cell lines, CellTiter-Glo viability, 72 h; series mostly up to 46 µM. Summed up:
as §1
(In general: Cellular ATP, detected with luciferase, serves as a proxy for viable cell number.)

In assay [3] the test system is MCC-26. Described as above. The note with it: MCC and control cell lines, CellTiter-Glo viability, 72 h; series mostly up to 46 µM. The method, boiled down: as §1
Assay [4] relates to MKL-1. Described as above. The note with it: MCC and control cell lines, CellTiter-Glo viability, 72 h; series mostly up to 46 µM. Summed up: as §1
The test system of assay [5] is MKL-2. The assay is described as above. The note with it: MCC and control cell lines, CellTiter-Glo viability, 72 h; series mostly up to 46 µM. The method, boiled down: as §1
Assay [6] deals with UISO. The description is as above. The note with it: MCC and control cell lines, CellTiter-Glo viability, 72 h; series mostly up to 46 µM. The method, boiled down:
as §1

Assay [7] concerns WaGa. Described as above. The note with it: MCC and control cell lines, CellTiter-Glo viability, 72 h; series mostly up to 46 µM. The method, boiled down: as §1
For assay [8], the system named is NIH3T3. The description is as above. To be noted: MCC and control cell lines, CellTiter-Glo viability, 72 h; at 44.8 µM (top of the series) unless noted. Summed up:
as §1

For assay [9], the system named is C33A. The experiment in a line: Primary qHTS to identify gynecologic anti-cancer compounds using libraries of approved drugs and bioactive compounds (AID 1345084). Note: nearly all actives have a fitted effect of over 55% in size. To be noted: Gynecologic cancer cell panel viability, ATPlite luminescence, 48 h; series mostly up to 57.5 µM. The method, boiled down: (§2)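 Cells, 1,000 per well, plated 16 h, then exposed 48 h at 37 C to compounds. Viability by ATPlite luminescence after 15 min at room temperature.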

Assay [10] relates to CASKI. Described as above. To be noted: Gynecologic cancer cell panel viability, ATPlite luminescence, 48 h; series mostly up to 57.5 µM. Summed up:
as §2

On to `O=S(=O)(O)CCSSCCS(=O)(=O)O`, for which the Potency result in assay [1], in [2], in [3], in [4], in assay [5] and in [6] was “inactive” each time. Moreover, the Potency result in assay [7] is “inactive”.

On to `O=C(CN1C(=O)C2(CCCC2)NC[C@H]1c1cc(F)cc(F)c1)Nc1ccc2c(c1)C[C@@]1(C2)C(=O)Nc2ncccc21`, for which the Potency entry in assay [1], in assay [2], in assay [3], in [4], in assay [5] and in assay [6] was “inactive” each time. Moreover, the Potency entry in assay [7] was “inactive”.

As for `COc1cc(CCc2cc(NC(=O)c3ccc(N4C[C@@H](C)N[C@@H](C)C4)cc3)n[nH]2)cc(OC)c1`, the Potency is 14.6 µM (active) in [1] and 23.5 µM (active) in [6]. Besides, the Potency entry in assay [2], in assay [5] and in assay [7] was “inactive” each time.

As for `CN(CC(=O)N(Cc1ccc(C2CCCCC2)cc1)c1ccc(C(=O)O)c(O)c1)S(=O)(=O)c1c(F)c(F)c(F)c(F)c1F`, the Potency result in assay [1], in assay [3] and in assay [6] was “inactive” in each case. For the same compound, the Potency in [4] was 8.33 µM (active); in [7], 6.62 µM (active). Besides, the compound was called inactive in assay [8].

As for `CCCc1nc(C(C)(C)O)c(C(=O)O)n1Cc1ccc(-c2ccccc2-c2nn[nH]n2)cc1`, the Potency entry in [1], in assay [2], in assay [3], in assay [4], in [5] and in assay [6] was “inactive” throughout. Further, the Potency entry in assay [7] is “inactive”. Moreover, the outcome in [8] was inactive.

As for `Cn1cc(C=CC(=O)c2cccc(F)c2)cc1C=CC(=O)NO`, the Potency result in assay [1], in assay [2], in assay [3], in assay [4] and in [6] was “inactive” throughout. For the same compound, the outcome in [8] was inactive.

`COC(=O)[C@@H]1CC2=CC(=O)CC[C@]2(C)[C@@]23O[C@@H]2C[C@@]2(C)[C@H](CC[C@@]24CCC(=O)O4)[C@@H]13`: the Potency entry in [1], in assay [2], in [3], in [4], in assay [5] and in assay [6] was “inactive” each time. Further, the Potency result in assay [7] is “inactive”. Moreover, in assay [8], the outcome was inactive.

For `COC(=O)C=CC(=O)OC`, the Potency entry in [1], in assay [2], in [3], in assay [4], in assay [5] and in assay [6] was “inactive” in each case.

For `Nc1nc(=O)n([C@H]2CSC(CO)O2)cc1F` (some centres not stated), the Potency entry in assay [1], in assay [2], in assay [4], in [5], in assay [6] and in assay [7] was “inactive” throughout. In addition, the compound was classed as inactive in assay [8].

As for `c1coc(CNc2ncnc3nc[nH]c23)c1`, the Potency result in [1], in [2], in assay [3], in assay [4], in [5] and in [6] was “inactive” throughout. The Potency result in [7] is “inactive”.

`CON=C(C(=O)N[C@@H]1C(=O)N2C(C(=O)O)=C(CSC(=O)c3ccco3)CS[C@H]12)c1csc(N)n1`: the Potency result in assay [1], in assay [2], in [3], in [4], in [5] and in assay [7] was “inactive” each time.

In the case of `Cc1nc(NC(=O)N2CCC[C@@H]2C(N)=O)sc1-c1ccnc(C(C)(C)C(F)(F)F)c1`, the Potency entry in assay [2], in assay [3] and in assay [4] was “inactive” in each case.

Consider `CN1C(C(=O)Nc2ccccn2)=C(O)c2sc(Cl)cc2S1(=O)=O`, for which the Potency entry in assay [1], in assay [2], in assay [3], in assay [4], in assay [6] and in assay [7] was “inactive” throughout.

Take `CC(Oc1ccc(O)cc1)(P(=O)(O)O)P(=O)(O)O`: the Potency entry in [1], in [2], in assay [3], in assay [4], in assay [5] and in [6] was “inactive” in each case. Further, the Potency result in assay [7] was “inactive”.

Take `COC(=O)[C@@H]1[C@H]2C[C@@H]3c4[nH]c5ccccc5c4CCN3C[C@@H]2CC[C@@H]1O`: the Potency entry in assay [1], in assay [2], in assay [3], in [4], in assay [6] and in [7] was “inactive” each time.

On to `O=c1c(O)c(-c2ccc(O)c(O)c2)oc2cc(O)ccc12`, for which the Potency result in assay [2], in [3], in assay [4] and in assay [5] was “inactive” throughout.

Consider `c1cc(CN2CCCNCCNCCCNCC2)ccc1CN1CCCNCCNCCCNCC1`, for which the Potency entry in assay [1], in assay [2], in assay [3], in assay [4], in assay [5] and in assay [6] was “inactive” throughout. The Potency result in [7] was “inactive”.

On to `C[C@]12CCC(=O)C=C1[C@@H]1CC1[C@H]1[C@H]3[C@@H]4C[C@H]4[C@@]4(CCC(=O)O4)[C@@]3(C)CC[C@H]12` (some centres not stated), for which the Potency result in assay [2], in [3], in assay [4], in assay [5], in assay [6] and in assay [7] was “inactive” in each case. Moreover, the call in [8] was inactive.

`CCC(C)CCCCC(=O)N[C@@H](CCN)C(=O)NC(C(=O)N[C@H](CCN)C(=O)N[C@@H]1CCNC(=O)C([C@@H](C)O)NC(=O)[C@@H](CCN)NC(=O)[C@@H](CCN)NC(=O)[C@@H](CC(C)C)NC(=O)[C@H](Cc2ccccc2)NC(=O)[C@H](CCN)NC1=O)[C@@H](C)O` (stereo partly drawn) ({Octanoyl(6-Me)}-[Dab][ξThr(3R)][dDab][dDab][Dab]F[dL][dDab][dDab][ξThr(3R)]; lactam 4-C): the Potency result in [1], in [2], in [4], in [5], in assay [6] and in assay [7] was “inactive” each time. Moreover, the call in [8] was inactive.

Turning to `CC1(C)O[C@@H]2C[C@H]3[C@@H]4CCC5=CC(=O)C=C[C@]5(C)[C@@H]4[C@@H](O)C[C@]3(C)[C@]2(C(=O)CO)O1`, the Potency entry in assay [1], in assay [2], in assay [3], in assay [4], in assay [5] and in assay [6] was “inactive” in each case. Further, the Potency result in assay [7], in assay [9] and in [10] was “inactive” throughout.

Consider `CCCCCCCCCCCCc1ccc(S(=O)(=O)Nc2nncs2)cc1`, for which the Potency entry in [1], in assay [2], in [3], in assay [4], in assay [5] and in [6] was “inactive” throughout. Further, the Potency entry in assay [7] was “inactive”. The result in assay [8] was inactive.
